High-throughput results deposited in PubChem BioAssay by several laboratories.
CYP2C19 activ = human CYP2C19 activators, primary screen, biochemical, luminescence | recombinant CYP2C19, luciferin-H EGE luminescence; stronger effect = higher value; 0 = fully inhibited enzyme, 1 = untreated enzyme | AID 1025, 2008 | Cytochrome P450 2C19 (Homo sapiens), P33261 | activation factor at 5 µM | 96,000 tested, under 10 active;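 active means activation factor of at least 2 at 5 µM in the primary screen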;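 further: 0 = wells with 2.5 mM tranylcypromine and 1 = vehicle-only wells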
CYP2C19 inh = blockers of cytochrome P450 2C19 activity – biochemical, luminescence, ADME assay, primary screen; P33261; CYP2C19 Supersomes, luciferin-H EGE luminescence, 30 min; inhibition, % at 5 µM; 21% of 96,000 active;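 active means CYP2C19 inhibition above a set limit at 5 µM in the primary screen, cut at about 50% in these data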;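 further: plate controls were negative control wells for no effect and 2.5 mM tranylcypromine positive control for full effect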
PostGolgi ctrl = growth inhibition of yeast control strain, primary screen, counter-screen for post-Golgi transport modulator project; efflux-deficient yeast background strain, growth absorbance A615, 16 h; inhibition, % at 10 µM; 5% of 98,000 active; AID 738, 2007
CYP2C9 act = human CYP2C9 activators, primary screen, biochemical, luminescence. Cytochrome P450 2C9 (Homo sapiens), P11712. recombinant CYP2C9, luciferin-H conversion; stronger effect = higher value; factor 1 = untreated enzyme, 0 = blocked. activation factor at 5 µM. 1.4% of 96,000 active. AID 1024, 2008;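 active means activation factor of 2 or more for CYP2C9 at a 5 µM dose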;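 further: 0 = sulfaphenazole-blocked wells and 1 = vehicle-only wells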
Target sequence (P11712 whole entry, looked up): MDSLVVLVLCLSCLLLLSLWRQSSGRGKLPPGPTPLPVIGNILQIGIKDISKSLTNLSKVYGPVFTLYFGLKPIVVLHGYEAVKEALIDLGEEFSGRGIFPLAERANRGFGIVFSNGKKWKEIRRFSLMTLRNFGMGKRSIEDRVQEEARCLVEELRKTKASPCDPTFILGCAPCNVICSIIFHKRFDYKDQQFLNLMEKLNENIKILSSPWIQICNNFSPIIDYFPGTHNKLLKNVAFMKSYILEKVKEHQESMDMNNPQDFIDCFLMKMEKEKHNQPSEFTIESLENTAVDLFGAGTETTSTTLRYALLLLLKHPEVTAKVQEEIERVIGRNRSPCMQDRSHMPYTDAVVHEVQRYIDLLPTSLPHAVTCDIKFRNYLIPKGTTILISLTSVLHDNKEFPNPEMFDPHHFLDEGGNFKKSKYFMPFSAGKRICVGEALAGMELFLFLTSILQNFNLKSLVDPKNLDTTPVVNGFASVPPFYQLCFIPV
PostGolgi yeast = phenotypic screen on post-Golgi transport, primary screen; post-Golgi transport phenotypic cell assay; inhibition, % at 10 µM; 0.9% of 98,000 active; AID 739, 2007;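 further: yeast cells grown in 1536-well plates; yeast grown about 18 h at 30C before absorbance read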
CYP2C9 inhib = blockers of cytochrome P450 2C9 activity – biochemical, luminescence, ADME assay, primary screen; CYP2C9 Supersomes, luciferin-H conversion; inhibition, % at 5 µM; AID 777, 2007; 20% of 96,000 active;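 active means blocking of liver enzyme CYP2C9 beyond about 50% at 5 µM, limit read from the data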
The depositor's hits bear a star. A selection: hits, their analogues and other compounds. The true share with any hit is near 32%. Unless noted, no stated cut-off is given here; in the data, active means inhibition above about 30%; inactive means the rest.

For Clc1ccccc1COc1ccccc1-c1nnco1 the results were CYP2C19 activ 0.7, CYP2C19 inh 27, PostGolgi ctrl -1, CYP2C9 act 0.5, PostGolgi yeast 1 and CYP2C9 inhib 50*.
`COc1cccc(CNc2ccc3c(c2)ncn3C(C)C)c1OC` gave CYP2C19 activ 0.1, CYP2C19 inh 86*, PostGolgi ctrl -6, CYP2C9 act 0.4, PostGolgi yeast 2 and CYP2C9 inhib 64*.
`Cc1ccc(Cl)cc1NC(=O)c1ccc(CSc2nnnn2C)cc1` gave CYP2C19 activ 1, CYP2C19 inh 1, PostGolgi ctrl 0, CYP2C9 act 1.2, PostGolgi yeast 23 and CYP2C9 inhib -24.
`CCOc1ccc(S(=O)(=O)N2CCN(C(=O)c3sccc3C)CC2)cc1` gave CYP2C19 activ 0.3, CYP2C19 inh 74*, PostGolgi ctrl 5, CYP2C9 act 0.7, PostGolgi yeast -1 and CYP2C9 inhib 32.
For CC(C)c1ccc(NC(=O)C(c2ccc3c(c2)OCO3)N2CCC3(CC2)OCCO3)cc1 (stereo unspecified) the results were CYP2C19 activ 0.9, CYP2C19 inh 6, PostGolgi ctrl 11, CYP2C9 act 0.9, PostGolgi yeast -2 and CYP2C9 inhib 8.
Screening O=C(Cn1ncc2c3ccccc3n(Cc3ccc(F)cc3)c2c1=O)N1CCN(c2ncccn2)CC1 returned CYP2C19 activ 0, CYP2C19 inh 99*, PostGolgi ctrl 18, CYP2C9 act 0, PostGolgi yeast 14 and CYP2C9 inhib 95*.
Screening COCCN(C(=O)Cn1nnc2ccccc21)C(C(=O)NC1CCCC1)c1cccc(OC)c1OC (stereo unspecified) returned CYP2C19 activ 0.9, CYP2C19 inh 7, PostGolgi ctrl 10, CYP2C9 act 0.8, PostGolgi yeast 6 and CYP2C9 inhib 16.
Screening CCn1c(SCC(=O)Nc2ccccc2OC)nc2ccccc2c1=O returned CYP2C19 activ 0.4, CYP2C19 inh 61*, PostGolgi ctrl 26, CYP2C9 act 0.1, PostGolgi yeast -10 and CYP2C9 inhib 86*.
For Cc1ccc(CNC(N)=S)cc1 the results were CYP2C19 activ 0.9, CYP2C19 inh 6, PostGolgi ctrl -5, CYP2C9 act 1.1, PostGolgi yeast -4 and CYP2C9 inhib -6.
CCCSc1nc(=O)n2cccc(C)c2n1 was read as CYP2C19 activ 1, CYP2C19 inh 0, PostGolgi ctrl -2, CYP2C9 act 0.8, PostGolgi yeast 7 and CYP2C9 inhib 19.
`COc1ccccc1CN(Cc1nc2ccccc2c(=O)[nH]1)S(=O)(=O)c1ccc(C)cc1` gave CYP2C19 activ 0.3, CYP2C19 inh 70*, PostGolgi ctrl 14, CYP2C9 act 0.3, PostGolgi yeast -2 and CYP2C9 inhib 74*.
O=C(CCN(CCO)Cc1ccccc1)Nc1ccc(Br)cc1 was read as CYP2C19 activ 0.3, CYP2C19 inh 69*, PostGolgi ctrl -3, CYP2C9 act 0.4, PostGolgi yeast 1 and CYP2C9 inhib 63*.
`CCOc1ccc(NC(=O)CSc2nc3ccccc3c(=O)n2CCNC(C)=O)cc1` gave CYP2C19 activ 0.9, CYP2C19 inh 6, PostGolgi ctrl 4, CYP2C9 act 0.9, PostGolgi yeast 2 and CYP2C9 inhib 6.
Screening CNC(=O)c1ccccc1F returned CYP2C19 activ 1.3, CYP2C19 inh -28, PostGolgi ctrl 0, CYP2C9 act 1, PostGolgi yeast -1 and CYP2C9 inhib -2.
`CCOC(=O)CC(=O)CSc1ncnc2c1cnn2-c1ccccc1` gave CYP2C19 activ 0.7, CYP2C19 inh 27, PostGolgi ctrl 10, CYP2C9 act 0.6, PostGolgi yeast -9 and CYP2C9 inhib 37.
O=c1ccc2ccc(OCc3nnc(-c4ccccc4Br)o3)cc2o1 was read as CYP2C19 activ 1, CYP2C19 inh -2, PostGolgi ctrl 4, CYP2C9 act 1.1, PostGolgi yeast 2 and CYP2C9 inhib -9.
